Results as given in PubChem BioAssay (NCATS).
Inconclusive results are not listed. Calls of active or inactive are those of the source. Unless noted, calls come from the whole dose curve; as a rule, active = well fitted curve in the direction sought with a large enough effect; inconclusive = small, poorly fitted or top-dose-only effect, or another doubt; inactive = no such curve, though single readings can be large; an effect the other way counts as inactive or inconclusive.

Key:
[1] = S16 Schwann cell PMP22 intronic element firefly luciferase assay (AID 624032); note: nearly all actives have a fitted effect of over 30% in size; note: potency is the fitted concentration of half-maximal effect
Outline: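 Luciferase reporter of PMP22 intronic-element expression in stably transfected S16 rat Schwann cells, read by ONE-Glo luminescence after 24 h compound exposure at 37 C. Activity scaled between DMSO (0%) and positive-control PTC124; concentration-effect curves quality-classified.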

CP237 = test: qHTS profiling for inhibitors of Plasmodium falciparum proliferation (AID 504749); note: nearly all actives have a fitted effect of over 60% in size; note: potency is the fitted concentration of half-maximal effect; conditions: P. falciparum in erythrocytes, SYBR Green DNA, 72 h; series mostly up to 12.8 µM
Outline: (§1)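 Infected RBCs, 0.3% parasitemia/2.5% Hct final; cpd 72 h, 37 C, 5% CO2; lysis buffer with saponin/triton/SYBR Green I, o/n RT dark; FI 485/535; norm. to artemisinin (0.29 uM) and DMSO.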

CP260 = test: as above; conditions: P. falciparum in erythrocytes, SYBR Green DNA, 72 h; series mostly up to 12.8 µM
Outline: as §1

CP269 = test: as above; conditions: P. falciparum in erythrocytes, SYBR Green DNA, 72 h; series mostly up to 12.8 µM
Outline: as §1

CP335 = test: as above; conditions: P. falciparum in erythrocytes, SYBR Green DNA, 72 h; series mostly up to 12.8 µM
Outline: as §1

P94_40 = test: as above; conditions: P. falciparum in erythrocytes, SYBR Green DNA, 72 h; series mostly up to 12.8 µM
Outline: as §1

[2] = molecular target: Cytochrome P450 2C9 (Homo sapiens) (UniProt P11712); test: qHTS Assay for Inhibitors and Substrates of Cytochrome P450 2C9 (AID 883); note: % is set by controls: 0 for no effect and ±100 for the full control effect; nearly all actives have a fitted effect of over 60% in size
Cytochrome P450 2C9 (Homo sapiens), sequence (P11712 whole entry, looked up): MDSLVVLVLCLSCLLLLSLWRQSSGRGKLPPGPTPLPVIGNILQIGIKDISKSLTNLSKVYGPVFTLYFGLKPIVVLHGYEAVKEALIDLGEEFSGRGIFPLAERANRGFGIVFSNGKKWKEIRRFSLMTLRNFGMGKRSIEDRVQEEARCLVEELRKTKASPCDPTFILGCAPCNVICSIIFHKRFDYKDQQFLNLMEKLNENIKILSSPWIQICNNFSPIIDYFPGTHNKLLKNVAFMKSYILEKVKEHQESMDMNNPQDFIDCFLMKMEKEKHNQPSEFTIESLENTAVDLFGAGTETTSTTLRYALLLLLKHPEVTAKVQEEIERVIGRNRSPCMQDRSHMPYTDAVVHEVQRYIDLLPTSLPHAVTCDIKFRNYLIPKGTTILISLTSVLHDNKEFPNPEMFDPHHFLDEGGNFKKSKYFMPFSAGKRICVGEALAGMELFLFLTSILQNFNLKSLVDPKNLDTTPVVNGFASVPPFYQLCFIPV
Outline: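 Luminescent read-out of deoxyluciferin hydroxylation, normalized to 57uM sulphaphenazole (AC100). Reaction: 10nM enzyme, 100uM Luciferin-H (equal to KM), 25mM KPO4, 10 min compound preincubation, then 60 min with NADPH regeneration, both at 37C.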

[3] = molecular target: ATP-dependent 6-phosphofructokinase (Trypanosoma brucei brucei) (UniProt O15648); test: qHTS Assay to Find Inhibitors of T. brucei phosphofructokinase: hit validation (AID 492961);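 note: luminescence reports ADP formed as PFK phosphorylates fructose-6-phosphate with ATP; % is set by controls: 0 for no effect and ±100 for the full control effect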
ATP-dependent 6-phosphofructokinase (Trypanosoma brucei brucei), sequence (O15648 whole entry, looked up): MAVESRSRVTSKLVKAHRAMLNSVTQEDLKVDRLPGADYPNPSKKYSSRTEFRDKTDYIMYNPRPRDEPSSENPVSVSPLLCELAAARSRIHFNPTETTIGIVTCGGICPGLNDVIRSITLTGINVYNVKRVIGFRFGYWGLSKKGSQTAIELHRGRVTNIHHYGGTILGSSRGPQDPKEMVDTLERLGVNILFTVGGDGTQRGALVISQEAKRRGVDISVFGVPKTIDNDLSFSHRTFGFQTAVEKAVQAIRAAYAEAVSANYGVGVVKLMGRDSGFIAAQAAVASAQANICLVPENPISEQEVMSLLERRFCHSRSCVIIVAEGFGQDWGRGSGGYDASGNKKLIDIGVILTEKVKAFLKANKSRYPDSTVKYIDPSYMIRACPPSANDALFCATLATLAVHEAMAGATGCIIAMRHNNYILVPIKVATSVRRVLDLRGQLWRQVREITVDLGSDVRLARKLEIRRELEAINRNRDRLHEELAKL
Outline: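 ADP-Glo luminescence read-out of ADP formed by 1.25 nM PFK from 0.1 mM ATP and 0.5 mM F6P (TEA pH 8.0, 45 min, RT). Compounds titrated; activity normalized to no-enzyme and full-enzyme controls.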

CP194 = test: qHTS profiling for inhibitors of Plasmodium falciparum proliferation (AID 504749); note: nearly all actives have a fitted effect of over 60% in size; note: potency is the fitted concentration of half-maximal effect; conditions: P. falciparum in erythrocytes, SYBR Green DNA, 72 h; series mostly up to 12.8 µM
Outline: as §1

CP211 = test: as above; conditions: P. falciparum in erythrocytes, SYBR Green DNA, 72 h; series mostly up to 12.8 µM
Outline: as §1

CP291 = test: as above; conditions: P. falciparum in erythrocytes, SYBR Green DNA, 72 h; series mostly up to 12.8 µM
Outline: as §1

PC26 = test: as above; conditions: P. falciparum in erythrocytes, SYBR Green DNA, 72 h; series mostly up to 12.8 µM
Outline: as §1

GB4 = test: as above; conditions: P. falciparum in erythrocytes, SYBR Green DNA, 72 h; series mostly up to 12.8 µM
Outline: as §1

CP215 = test: as above; conditions: P. falciparum in erythrocytes, SYBR Green DNA, 72 h; series mostly up to 12.8 µM
Outline: as §1

CP315 = test: as above; conditions: P. falciparum in erythrocytes, SYBR Green DNA, 72 h; series mostly up to 12.8 µM
Outline: as §1

DFO2036 = test: as above; conditions: P. falciparum in erythrocytes, SYBR Green DNA, 72 h; series mostly up to 12.8 µM
Outline: as §1

[4] = qHTS Assay for Identification of Small Molecule Agonists for Hypoxia Response Element Signaling Pathway (AID 914; active = well fitted activation curve with a large enough effect in the signal ratio, with a control signal flat, not every such curve was filed as active; the % refers to the signal ratio; note: % of control where 0% means no effect); conditions: ME-180 (cervical carcinoma) HRE-bla reporter, beta-lactamase ratio, CoCl2, 17 h; activation: stronger effect = higher value
Outline: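 Compounds in a titration series were added to ME-180 reporter cells alongside an EC50 level of CoCl2. After 17 hours, beta-lactamase activity was read as the 460nm/530nm emission ratio of CCF4, giving AC50 values.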

[5] = molecular target: Cytochrome P450 3A4 (Homo sapiens) (UniProt P08684); test: qHTS Assay for Inhibitors and Substrates of Cytochrome P450 3A4 (AID 884); note: % is set by controls: 0 for no effect and ±100 for the full control effect; nearly all actives have a fitted effect of over 50% in size
Cytochrome P450 3A4 (Homo sapiens), sequence (P08684 whole entry, looked up): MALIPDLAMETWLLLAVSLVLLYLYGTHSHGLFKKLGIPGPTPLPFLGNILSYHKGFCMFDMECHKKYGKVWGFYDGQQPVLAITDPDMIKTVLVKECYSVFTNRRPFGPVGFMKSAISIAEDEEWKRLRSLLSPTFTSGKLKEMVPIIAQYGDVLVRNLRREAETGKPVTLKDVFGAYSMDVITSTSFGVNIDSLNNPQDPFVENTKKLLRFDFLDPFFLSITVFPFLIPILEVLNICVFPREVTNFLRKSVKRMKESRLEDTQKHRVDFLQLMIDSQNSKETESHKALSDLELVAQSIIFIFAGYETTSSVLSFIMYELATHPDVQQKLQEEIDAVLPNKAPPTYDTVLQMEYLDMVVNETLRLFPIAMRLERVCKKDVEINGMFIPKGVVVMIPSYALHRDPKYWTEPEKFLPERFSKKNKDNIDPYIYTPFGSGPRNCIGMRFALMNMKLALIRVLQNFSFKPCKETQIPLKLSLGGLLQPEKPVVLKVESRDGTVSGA
Outline: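 20 nM human CYP3A4 with 25 uM Luciferin-PPXE (at KM) in 200 mM KPO4, preincubated 10 min with compound; NADPH regeneration started a 60 min RT reaction. Luciferin detected by luminescence, normalized to 57 uM ketoconazole as full inhibition.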

[6] = molecular target: Cytochrome P450 2D6 (Homo sapiens) (UniProt P10635); test: qHTS Assay for Inhibitors and Substrates of Cytochrome P450 2D6 (AID 891);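 note: luciferin methyl ether substrate demethylated by CYP2D6 with NADPH regeneration; % is set by controls: 0 for no effect and ±100 for the full control effect; nearly all actives have a fitted effect of over 60% in size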
Cytochrome P450 2D6 (Homo sapiens), sequence (P10635 whole entry, looked up): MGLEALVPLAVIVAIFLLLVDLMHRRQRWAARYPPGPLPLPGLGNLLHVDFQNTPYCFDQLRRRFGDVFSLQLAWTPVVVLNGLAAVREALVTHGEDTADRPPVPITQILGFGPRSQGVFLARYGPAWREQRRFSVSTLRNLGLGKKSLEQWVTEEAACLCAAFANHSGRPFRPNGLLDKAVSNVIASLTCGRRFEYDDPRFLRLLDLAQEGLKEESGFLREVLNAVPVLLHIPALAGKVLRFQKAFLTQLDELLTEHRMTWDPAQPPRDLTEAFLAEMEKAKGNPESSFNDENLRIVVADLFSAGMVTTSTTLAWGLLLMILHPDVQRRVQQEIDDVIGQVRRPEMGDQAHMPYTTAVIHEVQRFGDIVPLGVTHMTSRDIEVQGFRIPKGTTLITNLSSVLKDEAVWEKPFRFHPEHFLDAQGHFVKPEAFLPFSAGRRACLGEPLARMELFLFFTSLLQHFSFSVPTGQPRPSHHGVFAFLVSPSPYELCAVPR
Outline: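 Human CYP2D6 (5 nM) with 30 uM Luciferin-ME EGE (at Km) in 100 mM KPO4, compound preincubated 10 min, then NADPH regeneration system for 60 min at room temperature. Luciferin read by luminescence; normalized to 1.43 uM quinidine.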

[7] = molecular target: Cytochrome P450 3A4 (Homo sapiens) (UniProt P08684); test: qHTS Assay for Activators of Cytochrome P450 3A4 (AID 885); note: potency is the fitted concentration of half-maximal effect; nearly all actives have a fitted effect of over 65% in size
Outline: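 20nM CYP3A4 + 25uM Luciferin-PPXE (=KM), 200mM KPO4; cpd 10 min RT; NADPH regen, 60 min RT; stop w/ detection buffer, 20 min; luminescence. Normalized to 57 uM ketoconazole.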

C[N+]12CCC(CC1)[C@@H](OC(=O)C(O)(c1ccccc1)c1ccccc1)C2
inactive: Potency [1] | Potency (CP237) | Potency (CP260) | Potency (CP269) | Potency (CP335) | Potency (P94_40)

C=CCOc1ccccc1OC[C@H](O)CNC(C)C
inactive: Potency [2] | outcome [3] | Potency [1] | Potency (CP194) | Potency (CP211) | Potency (CP260) | Potency (CP269) | Potency (CP291) | Potency (CP335) | Potency (PC26)
active: Potency (CP237) 3.16 µM

C#C[C@@]1(O)CC[C@@H]2[C@@H]3CCC4=C(CCC(=O)C4)[C@H]3CC[C@]21C
inactive: outcome [3]

CC[C@@H]1OC(=O)[C@H](C)[C@H](O[C@@H]2C[C@](C)(OC)[C@H](O)[C@H](C)O2)[C@H](C)[C@H](O[C@@H]2O[C@@H](C)C[C@@H](N(C)C)[C@@H]2O)[C@](C)(O)C[C@H](C)C(=NOCOCCOC)[C@H](C)[C@H](O)[C@]1(C)O
inactive: Potency (CP194) | Potency (CP237) | Potency (CP291) | Potency (CP335) | Potency (GB4) | Potency (P94_40) | Potency (PC26)

CO[C@]1(NC(=O)C2SC(=C(C(N)=O)C(=O)O)S2)C(=O)N2C(C(=O)O)=C(CSc3nnnn3C)CS[C@H]21 (stereo partly specified)
inactive: outcome [3] | Potency (CP194) | Potency (CP211) | Potency (CP215) | Potency (CP237) | Potency (CP260) | Potency (CP269) | Potency (CP291) | Potency (CP315) | Potency (DFO2036) | Potency (GB4) | Potency (P94_40) | Potency (PC26)

NS(=O)(=O)c1cc2c(cc1Cl)N[C@@H](CC1CCCC1)NS2(=O)=O
inactive: Potency [2] | outcome [3] | Potency [1] | Potency (CP194) | Potency (CP211) | Potency (CP215) | Potency (CP237) | Potency (CP260) | Potency (CP269) | Potency (CP291) | Potency (CP315) | Potency (CP335) | Potency (DFO2036) | Potency (GB4) | Potency (P94_40) | Potency (PC26)

CN(C)CCn1nnnc1SCC1=C(C(=O)O)N2C(=O)[C@@H](NC(=O)Cc3csc(N)n3)[C@@H]2SC1
inactive: outcome [3] | Potency [1] | Potency (CP194) | Potency (CP211) | Potency (CP215) | Potency (CP237) | Potency (CP291) | Potency (CP315)

NC(=O)N[C@H]1NC(=O)NC1=O
inactive: Potency [1] | Potency (CP194) | Potency (CP211) | Potency (CP215) | Potency (CP237) | Potency (CP260) | Potency (CP269) | Potency (CP291) | Potency (CP315) | Potency (CP335) | Potency (P94_40) | Potency (PC26)

CC(C)(C)NC[C@H](O)COc1cccc2c1CCC(=O)N2
inactive: outcome [3] | Potency (CP194) | Potency (CP211) | Potency (CP215) | Potency (CP237) | Potency (CP260) | Potency (CP269) | Potency (CP291) | Potency (CP315) | Potency (GB4) | Potency (P94_40) | Potency (PC26)

C[C@@]12CC[C@H]3[C@@H](CCC4=CC(=O)CC[C@]43C)[C@H]1CC[C@H]2C(=O)CO
inactive: outcome [3] | Potency [1] | Potency (CP194) | Potency (CP211) | Potency (CP215) | Potency (CP237) | Potency (CP260) | Potency (CP269) | Potency (CP291) | Potency (CP315) | Potency (CP335) | Potency (DFO2036) | Potency (GB4) | Potency (PC26)

C[C@@H]1Cc2ccccc2N1NC(=O)c1ccc(Cl)c(S(N)=O)c1 (stereo partly specified)
active: Potency [1] 3.46 µM
inactive: activation [4] 7.68% | outcome [3] | Potency (CP194) | Potency (CP211) | Potency (CP215) | Potency (CP237) | Potency (CP260) | Potency (CP269) | Potency (CP291) | Potency (CP315) | Potency (CP335) | Potency (GB4) | Potency (P94_40) | Potency (PC26)

Cc1onc(-c2c(Cl)cccc2Cl)c1C(=O)N[C@H]1C(=O)N2[C@H]1SC(C)(C)[C@H]2C(=O)O
inactive: Potency [2] | Potency [5] | Potency [6]

CC(=O)CC(=O)[C@@]1(O)CC[C@@H]2[C@@H]3C=C(C)C4=CC(=O)CC[C@@H]4[C@H]3CC[C@]21C
inactive: Potency [5]
active: Potency [7] 2.51 µM

CC[C@H](CO)NCCN[C@@H](CC)CO
inactive: Potency [2] | outcome [3] | Potency [1] | Potency (CP194) | Potency (CP211) | Potency (CP215) | Potency (CP237) | Potency (CP260) | Potency (CP269) | Potency (CP291) | Potency (CP315) | Potency (CP335) | Potency (DFO2036) | Potency (GB4) | Potency (P94_40) | Potency (PC26)
